# Assay results as given in publication PMC6925144, “A prospective compound screening contest identified broader inhibitors for Sirtuin 1” (Scientific Reports, 2019).
# In all, about 3,200 compounds were measured (“TSA(with NAD+) / Primary screening (TSA) / delta Tm (K)”: median about -0.04, highest 2% from about 0.37 on). Shown is part of a subset that was picked to be rich in the highest values.
# Biological target: NAD-dependent deacetylase Sirtuin 1 (human, UniProt Q96EB6)
# Assay: primary screen, delta tm
# Design: single well (n = 1, as 'the same TSA')
# Conditions: 10 µM
# NAD-dependent deacetylase Sirtuin 1, sequence (Q96EB6 2-747 limits assumed): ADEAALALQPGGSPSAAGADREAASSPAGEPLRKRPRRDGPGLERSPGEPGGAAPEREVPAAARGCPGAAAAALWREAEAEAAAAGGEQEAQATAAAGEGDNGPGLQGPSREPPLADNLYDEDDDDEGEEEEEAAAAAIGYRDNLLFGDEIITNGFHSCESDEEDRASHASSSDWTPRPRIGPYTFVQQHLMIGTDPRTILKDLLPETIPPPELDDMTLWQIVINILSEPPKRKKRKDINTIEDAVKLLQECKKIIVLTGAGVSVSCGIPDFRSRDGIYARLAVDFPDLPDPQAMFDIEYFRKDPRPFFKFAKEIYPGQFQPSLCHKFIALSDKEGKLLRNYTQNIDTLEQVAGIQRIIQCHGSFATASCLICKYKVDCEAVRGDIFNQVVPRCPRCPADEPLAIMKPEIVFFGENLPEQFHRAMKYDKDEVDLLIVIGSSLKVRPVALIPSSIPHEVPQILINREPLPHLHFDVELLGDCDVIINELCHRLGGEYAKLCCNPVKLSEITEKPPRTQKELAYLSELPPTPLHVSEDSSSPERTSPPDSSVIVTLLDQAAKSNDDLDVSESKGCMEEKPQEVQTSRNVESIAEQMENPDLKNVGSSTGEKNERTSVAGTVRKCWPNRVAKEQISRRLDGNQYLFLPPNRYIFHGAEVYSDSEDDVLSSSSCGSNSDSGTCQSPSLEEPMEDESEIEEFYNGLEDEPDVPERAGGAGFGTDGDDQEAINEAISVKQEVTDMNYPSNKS
row,SMILES,TSA(with NAD+) / Primary screening (TSA) / delta Tm (K)
1,O=C(Nc1cccc(S(=O)(=O)N2CCOCC2)c1)c1cn(-c2ccccc2)nc1-c1ccccc1,0.12
2,COc1cc(/C=N/NC(=O)c2cc3c(s2)CCCC3)ccc1OCC(=O)Nc1ccc(C)cc1,0.52
3,O=C(NC(=S)Nc1ccc(-c2nc3ccccc3[nH]2)cc1)C12CC3CC(CC(C3)C1)C2,0.43
4,O=c1c2ccccc2ncn1CC(O)c1cccc(F)c1 (centres unmarked),-0.19
5,O=C(NCC1CCCO1)Nc1ccc(NC(=O)c2ccccn2)cc1 (centres unmarked),0.06
6,Cc1nc(N2CCC(NC(N)=O)CC2)c2c3c(sc2n1)CCCC3,-0.03
7,O=C(Nc1cccc(C(F)(F)F)c1)c1cccc(NC(=O)c2cc3c(cc2[N+](=O)[O-])OCCO3)c1,0.38
8,CN(c1cccc(Cl)c1)S(=O)(=O)c1cccc(C(=O)Nc2cccc(C#N)c2)c1,0.45
9,Cc1sc2nc(-c3cccnc3)nc(N3CCC(C(N)=O)CC3)c2c1C,-0.01
10,O=C(NN/C=C1/C(=O)N(c2cccc(C(F)(F)F)c2)C(=O)c2ccccc21)c1cccc(S(=O)(=O)Nc2ccccc2Cl)c1,0.99
11,CCOC(=O)C1=C(COC(=O)c2sc(-c3ccco3)nc2-c2ccccc2)NC(=O)NC1,0.06
12,Cc1ccc(-c2nn(-c3ccccc3)cc2C=C2C(=O)NC(=O)NC2=O)o1,-0.59
13,Cc1ncc(CN2CCC(Nc3ccc4nnnn4n3)C(C)C2)s1 (centres unmarked),0.09
14,O=C(O)c1cnc2c(c1)c(=O)[nH]c(=O)n2Cc1ccccc1,-0.13
15,N#CCCC(C#N)CN1CCC(CCc2ccc(O)cc2)CC1 (centres unmarked),-0.14
16,CNS(=O)(=O)c1ccc(CCC(=O)Nc2ccccc2Cc2ccccc2)cc1,0.07
17,Cc1n[nH]c(=O)c(C(=O)NNC(=O)CC23CC4CC(CC(C4)C2)C3)c1C,0.19
18,O=C(CCc1c[nH]c2ccccc12)NCCc1ccco1,-0.11
19,O=C(Nc1ccc(Oc2ncccn2)cc1)c1ccc(S(=O)(=O)Nc2ccc(F)cc2)cc1,0.06
20,CC12CCC(C/C1=N/N=C1/CC3CCC1(C)C3(C)C)C2(C)C,-0.29
21,CN(c1ccccc1)S(=O)(=O)c1cccc(C(=O)Nc2ccccc2-c2ccccc2)c1,-0.02
22,NC(=O)c1csc(C(=O)NCCc2cc(F)cc3c2OCOC3)c1,-0.03
23,Cc1oc2nc[nH]c(=O)c2c1C(=O)OC(C)C(=O)N1CCOCC1 (centres unmarked),-0.06
24,O=C1NC(=S)NC(=O)C1=Cc1cn(-c2ccccc2)nc1-c1cc2ccccc2oc1=O,-0.05
25,O=C(CC12CC3CC(CC(C3)C1)C2)NN/C=C1/C(=O)N(Cc2ccccc2)C(=O)c2ccccc21,0.19
26,Cc1ccc(C(=O)OCc2ccc(C(=O)Nc3ccccc3)cc2)cc1,-0.18
27,O=C(CCc1ccc2c(c1)OCO2)N1CCc2[nH]c3ccccc3c2C1,-0.01

row,SMILES,TSA(with NAD+) / Primary screening (TSA) / delta Tm (K)
1,O=C1COc2cc(C(=O)Nc3ccc4c(c3)-c3ccccc3C4)ccc2N1,0.11
2,CCC(=O)Nc1cccc(C(=O)NNC(=O)c2nc(-c3ccccc3)n(-c3ccccc3)n2)c1,-0.06
3,NC(=O)NCc1ccc(C(=O)Nc2nc(-c3c[nH]c(C(N)=O)c3)cs2)cc1,0.11
4,O=C1/C(=C/NNC(=O)C23CC4CC(CC(C4)C2)C3)c2ccccc2C(=O)N1Cc1ccccc1,0.56
5,CN(C)c1ccc(S(N)(=O)=O)cc1N,-0.04
6,Cc1ccc(N(C)S(=O)(=O)c2cccc(C(=O)Nc3ccc(Br)c(C)c3)c2)cc1,0.73
7,CCCOc1ccc(C2C(C(=O)c3ccc(F)cc3)=C(O)C(=O)N2CCCN2CCOCC2)cc1 (centres unmarked),0.06
8,O=C(Oc1ccc2oc3ccccc3c2c1)c1ccc([N+](=O)[O-])cc1,-0.08
9,COc1ccccc1NS(=O)(=O)c1ccc(NC(=O)CNC(=O)C23CC4CC(CC(C4)C2)C3)cc1,0.08
10,CC(=O)N1N=C(c2ccc(O)cc2)CC1c1ccccc1 (centres unmarked),0.36
11,O=C(Nc1cc(S(=O)(=O)N2CCOCC2)ccc1O)C1=COCCO1,-0.16
12,COc1ccc2cc(/C=C/C(=O)Nc3ccc(C(N)=O)cc3)ccc2c1,0.76
13,O=C(COC(=O)C1=COCCO1)Nc1cccc2c1C(=O)c1ccccc1C2=O,0.01
14,Cc1ccc(-c2cc(C(=O)OC(C)C(=O)Nc3cccc([N+](=O)[O-])c3)[nH]n2)cc1 (centres unmarked),0.25
15,CC(=O)Nc1ccc(NCc2nnc3n(C)c(=O)c4ccccc4n23)cc1,-0.12
16,O=C(Nc1cccc(S(=O)(=O)N2CCOCC2)c1)c1ccccc1Cc1ccccc1,-0.09
17,NC1=Nc2nc3ccccc3n2C(c2ccc(-c3ccc(C(=O)O)cc3)o2)N1 (centres unmarked),1.27
18,COC(=O)C[C@H](N)C(=O)O,0.02
19,O=C(O)c1ccc2[nH]c(C(F)(F)F)nc2c1,-0.14
20,NC(=O)CCN(Cc1ccccc1)C(=O)COC(=O)C12CC3CC(C1)CC(c1ccccc1)(C3)C2,-0.03
21,COc1ccc(NC(=O)c2cccc(S(=O)(=O)N(C)c3ccc(OC)cc3)c2)cc1,-0.02
22,C=CCOc1ccc(C2C(C(=O)c3ccc(C)o3)=C(O)C(=O)N2CCCN2CCOCC2)cc1 (centres unmarked),-0.04
23,COc1ccccc1NC(=O)c1ccc(NC(=O)COC(=O)C23CC4CC(CC(C4)C2)C3)cc1,0.39
24,CCSC1CCC(NC(=O)Cc2cnc3ccccc3c2)C1 (centres unmarked),-0.11
25,O=C(CCc1nc2ccccc2o1)N1CCN(C(c2ccc(F)cc2)c2ccc(F)cc2)CC1,-0.01
26,Cc1ccc(-n2nnnc2SCc2nc3c(cnn3-c3ccccc3)c(=O)[nH]2)cc1,-0.11
